The structures appear in SMILES notation. In all, about 310,000 compounds went through this assay and about 14,000 (4.5%) showed an effect of 50% or more. The effect is printed as a negative number. The sample as a whole holds a higher share of strong results than the screen did.

Here are results for 40 compounds from publication PMC4336329 (PLoS ONE, 2015).
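Further: peak tail current of the secondary pulse compared with the same well before compound.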

Chain of human ether-à-go-go-related gene (hERG) potassium channel (Q12809 whole entry, looked up): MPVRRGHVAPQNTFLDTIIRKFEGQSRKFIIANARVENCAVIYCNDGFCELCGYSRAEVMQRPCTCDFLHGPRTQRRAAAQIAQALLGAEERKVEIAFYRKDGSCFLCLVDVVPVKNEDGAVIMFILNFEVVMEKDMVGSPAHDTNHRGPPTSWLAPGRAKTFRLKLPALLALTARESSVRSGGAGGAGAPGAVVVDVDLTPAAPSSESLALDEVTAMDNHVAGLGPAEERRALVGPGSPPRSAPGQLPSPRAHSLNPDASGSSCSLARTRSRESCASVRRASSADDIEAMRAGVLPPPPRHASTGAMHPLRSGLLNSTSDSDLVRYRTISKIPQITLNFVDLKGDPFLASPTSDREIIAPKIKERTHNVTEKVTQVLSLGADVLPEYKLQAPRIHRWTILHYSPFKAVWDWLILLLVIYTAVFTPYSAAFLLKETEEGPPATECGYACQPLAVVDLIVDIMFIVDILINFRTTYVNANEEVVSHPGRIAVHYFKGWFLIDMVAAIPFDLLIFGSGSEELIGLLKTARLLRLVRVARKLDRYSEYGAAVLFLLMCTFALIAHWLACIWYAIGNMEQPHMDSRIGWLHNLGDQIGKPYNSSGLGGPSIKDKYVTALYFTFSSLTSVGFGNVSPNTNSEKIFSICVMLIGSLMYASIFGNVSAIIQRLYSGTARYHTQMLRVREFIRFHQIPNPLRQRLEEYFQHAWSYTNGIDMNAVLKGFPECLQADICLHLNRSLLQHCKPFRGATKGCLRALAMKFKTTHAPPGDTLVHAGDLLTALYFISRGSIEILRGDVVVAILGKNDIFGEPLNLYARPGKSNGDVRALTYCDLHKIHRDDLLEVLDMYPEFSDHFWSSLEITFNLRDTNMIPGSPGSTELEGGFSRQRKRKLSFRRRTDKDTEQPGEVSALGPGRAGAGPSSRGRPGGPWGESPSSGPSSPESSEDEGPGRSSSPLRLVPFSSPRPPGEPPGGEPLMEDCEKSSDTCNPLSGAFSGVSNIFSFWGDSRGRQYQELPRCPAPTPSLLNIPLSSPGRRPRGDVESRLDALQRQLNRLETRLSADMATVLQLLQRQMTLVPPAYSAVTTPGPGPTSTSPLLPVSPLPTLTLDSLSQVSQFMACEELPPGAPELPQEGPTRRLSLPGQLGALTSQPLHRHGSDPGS

The assay addresses human ether-à-go-go-related gene (hERG) potassium channel (human, UniProt Q12809). The assay can be described thus: primary screen, population patch clamp on CHO cells stably expressing hERG; higher = less effect of the substance.
Take `COc1ccc(NS(=O)(=O)c2cc(NC(=O)c3ccc(=O)[nH]n3)ccc2N2CCOCC2)cc1`: the “hERG current change (%, negative = inhibition) at 10uM” value is -23.2%.

With `CN(C(=O)/C=C/c1ccccc1)C1CCCCC1`, the “hERG current change (%, negative = inhibition) at 10uM” value turned out to be 1.32%.

For the compound `O=S(=O)(Cc1ccccc1)Nc1cccc(F)c1`, the “hERG current change (%, negative = inhibition) at 10uM” value is 15.2%.

Consider `CCOc1ccc(S(=O)(=O)Nc2ccccn2)c2ccccc12`, for which the “hERG current change (%, negative = inhibition) at 10uM” value is listed as 10.7%.

`CCc1cccc2c(C(=O)CSc3nncn3C)c[nH]c12`: the “hERG current change (%, negative = inhibition) at 10uM” value is 7.69%.

Consider `CN(C)CC/C=C1/c2ccccc2Sc2ccc(Cl)cc21.Cl`, for which the “hERG current change (%, negative = inhibition) at 10uM” value was -56.8%.

Turning to `CC(C)Oc1cccc(C(=O)Nc2ccc(Br)cc2F)c1`, the “hERG current change (%, negative = inhibition) at 10uM” value is 7.79%.

For the compound `Cc1ccc(NS(=O)(=O)c2ccc(NC(=O)[C@@H]3CCCC[C@@H]3C(=O)O)cc2)c(C)c1`, the “hERG current change (%, negative = inhibition) at 10uM” value is listed as 18%.

With `CCOc1ccc(CN(C)CCc2ccccn2)cc1.O=C(O)C(=O)O`, the “hERG current change (%, negative = inhibition) at 10uM” value is recorded as -77.8%.

In the case of `CC(C)C[C@@H](CSc1ccccc1)N1CCN(C)CCC1=O`, the “hERG current change (%, negative = inhibition) at 10uM” value is on record as -16%.

Consider `CC(C)CNC(=S)NC(=O)c1csc([N+](=O)[O-])c1`, for which the “hERG current change (%, negative = inhibition) at 10uM” value is on record as 9.85%.

For `CSc1ncccc1C(=O)OCC(=O)c1cccs1`, the “hERG current change (%, negative = inhibition) at 10uM” value was 19.4%.

Turning to `O=[N+]([O-])c1ccc(N2CCN(C(=S)Nc3cccc(F)c3)CC2)cc1`, the “hERG current change (%, negative = inhibition) at 10uM” value is recorded as -52%.

Consider `COC(=O)c1ccc(/C=N/NS(=O)(=O)c2cc(C)ccc2C)cc1`, for which the “hERG current change (%, negative = inhibition) at 10uM” value was -0.827%.

With `CCOC(=O)CC(=O)c1cc(OC)c(OC)c(OC)c1`, the “hERG current change (%, negative = inhibition) at 10uM” value was -3.44%.

For the compound `CC(=O)Nc1ccc(Nc2nc(C)nc3c2oc2ccccc23)cc1`, the “hERG current change (%, negative = inhibition) at 10uM” value is 13.4%.

`COc1ccc(CCN2CC(C(=O)NCCc3ccc(C(F)(F)F)cc3)CCC2=O)cc1` (stereo not shown): the “hERG current change (%, negative = inhibition) at 10uM” value was -46.8%.

Regarding `O=C(NCCc1nc2ccccc2[nH]1)/C(=C/c1ccco1)NC(=O)c1ccc(Br)o1`, the “hERG current change (%, negative = inhibition) at 10uM” value is on record as -63.2%.

As for `Cc1ccc(CN2CCC(n3nccc3NC(=O)c3ccccc3C)CC2)o1`, the “hERG current change (%, negative = inhibition) at 10uM” value is recorded as -25.9%.

As for `COc1ccc(CN2CCN(CCC(C)C)C(CCO)C2)cc1Cn1cncn1` (stereo not shown), the “hERG current change (%, negative = inhibition) at 10uM” value amounted to 1.78%.

On to `CCN1/C(=C\C=C\C2=[N+](CC)c3ccccc3C2(C)C)C(C)(C)c2ccccc21.[O-][Cl+3]([O-])([O-])[O-]`, for which the “hERG current change (%, negative = inhibition) at 10uM” value is recorded as -96.7%.

For `Cc1ccc(NC(=O)c2ccc(Cl)c(S(=O)(=O)N3CCCCC3)c2)nc1`, the “hERG current change (%, negative = inhibition) at 10uM” value is given as -23.4%.

Consider `CCCCN1C(N)=NC[C@@H]1c1ccccc1`, for which the “hERG current change (%, negative = inhibition) at 10uM” value is on record as -2.61%.

For `COc1ccc(NC(=O)c2ccc3c(c2)OCCO3)cc1OC`, the “hERG current change (%, negative = inhibition) at 10uM” value came out at 9.47%.

Regarding `COc1ccccc1NS(=O)(=O)c1ccc(C)c(C(=O)NCC2(N(C)C)CCCCC2)c1`, the “hERG current change (%, negative = inhibition) at 10uM” value was -42.9%.

For `COCCNC(=O)Nc1ccc2c(c1)N(C)C(=O)CS2`, the “hERG current change (%, negative = inhibition) at 10uM” value is listed as 11.5%.

As for `S=c1[nH]nc(-c2ccc(Cl)cc2)n1/N=C/c1ccco1`, the “hERG current change (%, negative = inhibition) at 10uM” value is recorded as 14.3%.

With `Nc1nnc(SCC(=O)NNC(=O)c2ccc(Cl)cc2)s1`, the “hERG current change (%, negative = inhibition) at 10uM” value is -0.0303%.

As to `CCn1c(/C=C/N(C)c2ccccc2)[n+](CC)c2ccc(Cl)cc21.[I-]`, the “hERG current change (%, negative = inhibition) at 10uM” value is -16%.

Regarding `CCCc1cc(=O)oc2cc(C)cc(OCC(=O)NCC(O)c3ccccc3)c12` (stereo not shown), the “hERG current change (%, negative = inhibition) at 10uM” value was found to be 13.5%.

Turning to `Cc1cccc(C(=O)NC(=S)N2CCN(c3ccc([N+](=O)[O-])cc3)CC2)c1`, the “hERG current change (%, negative = inhibition) at 10uM” value was -2.77%.

Take `Cc1c(Cl)c([N+](=O)[O-])nn1CCCC(=O)Nc1cccc(Cl)c1`: the “hERG current change (%, negative = inhibition) at 10uM” value is recorded as -51.7%.

Turning to `CCOC(=O)N1CCC(N2C(=O)c3ccc(C(=O)Nc4ccc(OC)c(OC)c4)cc3C2=O)CC1`, the “hERG current change (%, negative = inhibition) at 10uM” value turned out to be 23.2%.

For `Cc1cc(C)nc(SCC(=O)Nc2ccc(S(=O)(=O)N3CCCCC3)cc2)n1`, the “hERG current change (%, negative = inhibition) at 10uM” value is reported as -61.3%.

In the case of `CCCn1cnc2cc(NCc3ccccc3O)ccc21`, the “hERG current change (%, negative = inhibition) at 10uM” value was -0.21%.

Take `CN(CCO)C(=O)c1ccc(-c2nn(C)c(=O)c3ccccc23)cc1`: the “hERG current change (%, negative = inhibition) at 10uM” value was 10.9%.

On to `Cc1c(C(=O)OC(C)CCN(C)C)oc2ccccc12.Cl` (stereo not shown), for which the “hERG current change (%, negative = inhibition) at 10uM” value came to -42.8%.

Regarding `O=C(Oc1ccc2c3c(c(=O)oc2c1)CCC3)c1ccco1`, the “hERG current change (%, negative = inhibition) at 10uM” value was -1.09%.

For the compound `Cl.N=c1n(CCN2CCCCC2)c2ccccc2n1CC(O)c1ccco1` (stereo not shown), the “hERG current change (%, negative = inhibition) at 10uM” value is -55.2%.

Regarding `COc1ccc(S(=O)(=O)Cc2ccc(C(=O)N3CCN(c4ccccc4)CC3)o2)cc1`, the “hERG current change (%, negative = inhibition) at 10uM” value was -37.6%.
